Experimental data as given in PubChem BioAssay AID1159580 (chemical genetic matrix, 2015).
Screen size: about 5,500 compounds; about 2,000 (36%) were called active. Another 18% or so got no clear call; they are omitted. Rule as the data show it: active = normalized growth mostly below about 0.91 (no sharp cut-off); inconclusive = no clear call, values can overlap the other calls; inactive = mostly above about 0.92. This is one part of the list.

Experiment: chemical genetic growth profiling, strain panel (AID 1159580);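 also: tested at 20 µM; growth read once vehicle control cultures reached saturation at 30 °C; 1 = growth at the plate median or of vehicle wells; lower values mean less growth of the strain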
Conditions: S. cerevisiae deletion strains, growth OD

Measured: normalized growth

CCOc1ccc2nc(S(N)(=O)=O)sc2c1
inactive: locus YHR030C, strain SLT2, hits give low values 0.978 | locus YHR079C, strain IRE1, hits give low values 0.969 | locus YJL095W, strain BCK1, hits give low values 1.02 | locus YJR066W, strain TOR1, hits give low values 0.924 | locus YLR113W, strain HOG1, hits give low values 1.05 | locus YNL183C, strain NPR1, hits give low values 0.927 | locus YOR231W, strain MKK1, hits give low values 0.955 | locus YPL256C, strain CLN2, hits give low values 0.963
